# Source: PubChem (National Center for Advancing Translational Sciences (NCATS))
# This is one part of a sample in which hits are shown more often than they occur.
# LMNA splice mod: changes lamin A minigene splicing in HeLa cells | Potency, µM (top dose mostly 46.1 µM), hits mostly inhibitors | HeLa LMNA splicing GFP/RFP minigene ratio, 48 h | actives 0.01% (n = 200,000); active means well fitted inhibition curve with a large enough effect in the signal ratio, with a control signal flat, not every such curve was filed as active; inconclusive means small, poorly fitted or top-dose-only effect, or effect the other way, or a change in a side signal; the % refers to the signal ratio
#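 Read-out is the ratio of GFP to DsRed2 object intensity, acquired by 488 nm laser-scanning cytometry on HeLa lamin A-EGFP minigene reporter cells. Compound incubation 48 hrs at 37 °C in Opti-MEM with 2% FBS; DMSO 0.5% final.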
# PNC assembly inh: blocks assembly of the perinucleolar compartment | PC3M PTB-GFP, PNC prevalence imaging, 16 h; hits give low values | activity change (PNC), negative = inhibition, % at 10 µM | actives 3.1% (n = 140,000);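 active means readout at or below -70, meaning at least 70% loss of cells showing the perinucleolar compartment, a nuclear body marking cancer cells; inconclusive means readout between -30 and a set limit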
#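 Compounds are pinned in duplicate onto adhered PC3M cells stably expressing GFP-tagged PTB and incubated 16 h at 37 C. Cells are then fixed, nuclei stained with Hoechst, and PNC-positive cells counted.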
# IMPase cell inh: IMPase inhibition in cells. P97697. CHO-M1 cells, IP1 accumulation, HTRF TR-FRET ratio. inhibition (IP1 accumulation), % at 46.1 µM. 120,000 tested, under 10 active. AID 901; active means well fitted curve in the direction sought with a large enough effect in the signal ratio, not every such curve was filed as active; inconclusive means small, poorly fitted or top-dose-only effect, or a change in a side signal; inactive means no such curve, though single readings can be large or run the other way; the % refers to the signal ratio;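 further: cells stimulated with carbachol in lithium chloride buffer; higher means more IMPase inhibition seen as more IP1 and lower FRET ratio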
# Target sequence (P97697 whole entry, looked up): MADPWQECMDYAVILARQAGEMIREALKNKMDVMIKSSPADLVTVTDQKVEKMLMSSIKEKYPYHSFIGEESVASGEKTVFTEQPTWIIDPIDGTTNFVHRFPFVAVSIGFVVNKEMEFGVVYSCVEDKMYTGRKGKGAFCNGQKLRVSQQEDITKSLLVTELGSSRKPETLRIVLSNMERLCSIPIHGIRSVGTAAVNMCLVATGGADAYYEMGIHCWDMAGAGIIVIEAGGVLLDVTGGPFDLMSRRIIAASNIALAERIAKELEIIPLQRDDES
#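 In this qHTS, compounds (final up to 46 uM) act on CHO-M1 cells that are then activated through the M1 receptor with carbachol, in pH 7.4 buffer containing 50 mM LiCl, for 30 min. IP1 accumulation is quantified by the IP-One immunoassay.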
# Hits are given with their value; – = inactive; ? = inconclusive; · = no result given; [ ] = dose if it differs, or a comment.
SMILES,LMNA splice mod,PNC assembly inh,IMPase cell inh
CCOC(=O)c1cnc(SCCc2ccccc2)nc1N,–,–,–
COc1ccc(N(C(C)=O)c2nc(C)cc(C)c2C#N)c(OC)c1,–,·,·
O=C(CSCc1ccccc1Cl)NNC(=S)Nc1ccccc1,–,–,–
CCOc1ccc(NC(=O)c2ccccc2CO)cc1,–,–,–
O=c1c2ccccc2n2c(-c3ccc(F)cc3)nnc2n1Cc1ccccc1,–,-102,·
O=C(CN1CCCC(O)C1)N1c2ccccc2Sc2ccc(C(F)(F)F)cc21 (stereo not given),?,–,–
CCC/C=N/NC(=O)c1ccc(F)cc1,–,·,·
COc1ccc(S(=O)(=O)NC(C)C(=O)Nc2ccccc2F)cc1 (stereo not given),–,?,–
Cc1ccc(NC(=O)c2c(C)cc(C)nc2SCC(=O)Nc2ccc(Br)cc2)cc1,–,·,·
C(=Nc1ccc(Nc2ccccc2)cc1)c1ccc2ccccc2c1,?,-83,–
COc1ccc(NC(=O)c2cc3c(Cl)nc4ccccc4c3s2)cc1OC,–,-87.6,·
COc1ccc(CCNC(=O)CSc2nnc(Cn3c(=O)sc4ccccc43)n2C)cc1OC,–,–,–
O=C(NCc1nnc2c3ccccc3c(-c3ccccc3)nn12)c1ccccc1Cl,?,–,·
Cc1c(C(=O)OCCOC(C)C)[nH]c2c1C(=O)CC(C)(C)C2,–,–,–
CCc1ccc(NC(=O)CSc2nc3nccnc3c(=O)n2CCc2c[nH]c3ccccc23)cc1,–,·,·
CSc1nnc2c3c4c(sc3nc(-n3nc(C)cc3C)n12)COC(C)(C)C4,–,–,–
Cc1ccc2c(c1)C=CC(C#N)N2C(=O)c1ccccc1 (stereo not given),?,-88,·
COCCCn1c(SCC(=O)NCc2ccccc2)nc2ccccc2c1=O,–,-100,–
O=C1CCCCCC1C1(O)C(=O)Nc2ccc(Br)cc21 (stereo not given),–,–,–
Cn1c(C(=O)N2CCN(C(=O)c3ccco3)CC2)cc2c(=O)n(C)c3ccccc3c21,–,–,–
Cc1ccc2c(c1)C=CC(C)N2C(=O)c1ccccc1 (stereo not given),–,–,–
O=S(=O)(c1cc(Cl)cc(Cl)c1)N1CCCC1c1nc2ccccc2s1 (stereo not given),–,-100,–
Cc1cc(C)cc(Oc2ccccc2/C=C\C(=O)O)c1,–,-86,–
COC(=O)c1ccc(NC(=O)CSCc2ccccc2C)cc1,–,–,–
CSc1ccc(NC(=O)c2cccnc2)cc1C#N,–,·,·
SMILES,LMNA splice mod,PNC assembly inh,IMPase cell inh
CCNC(=O)c1ccc(C2SCC(=O)N2Cc2ccco2)cc1 (stereo not given),–,–,–
COCCOC(=O)c1[nH]c2c(c1C)C(=O)CC(c1ccccc1)C2 (stereo not given),?,-100,–
O=C(COc1ccc(Br)cc1)N1CCC(c2ccccc2)C1 (stereo not given),–,?,–
Cc1cc(C)cc(Nc2ncnc3c2nc2n3CCCC2)c1,–,·,·
CCN(CC(=O)NC1CCCCCC1)S(=O)(=O)c1ccccc1,–,-80.3,–
CCc1cccc(C)c1NC(=O)C1CCCO1 (stereo not given),–,?,–
COC(=O)c1ccc(NC(CC(C)C)C(=O)OC)c([N+](=O)[O-])c1 (stereo not given),–,-119,–
Cc1cccc(N2CCN(C(=O)C3CCN(S(=O)(=O)c4cn(C)cn4)CC3)CC2)c1C,–,·,·
CCNC(=S)Nc1cccc(F)c1C,–,·,·
O=C(NC1CCCCCC1)c1ccccc1-c1ccccc1,–,–,–
CCCCCn1c(=N)n(CC(O)COc2cccc(C)c2)c2ccccc21 (stereo not given),·,·,–
Cc1nc2nc3c(c(=O)n2[nH]1)CCC3,–,?,–
CCOC(=O)C1=C(C)NC(C)=C(C(=O)OCC)C1C(=O)OCC(=O)N1CCc2ccccc21,?,-99,–
CCc1ccc(NC(=O)c2nc3nc(C)cc(C(F)F)n3n2)cc1,–,·,·
C(=C\c1nnc2c3ccccc3ncn12)/c1ccccc1,?,-97,·
Cc1ccc(Nc2ccc(N3CCN(C(=O)c4ccc([N+](=O)[O-])cc4)CC3)nn2)cc1,–,·,·
Cc1sc2nc(C(C)C)nc(SCC(=O)N3c4ccccc4CC3C)c2c1C (stereo not given),?,-97.0,·
CCOC(=O)c1[nH]c(C)c(/C=N/O)c1C,–,-115,–
Cc1cccc(N(C)C(=O)C2CCN(S(=O)(=O)c3cccc4nonc34)CC2)c1,–,·,·
CCCc1nc2oc3c(NCC4CCCO4)ncnc3c2c2c1COC(C)(C)C2 (stereo not given),–,?,–
COCCNc1cc(C)nc2cc(-c3ccc(C)cc3)nn12,–,·,·
Cc1cccc(NC(=O)C2CCN(S(=O)(=O)c3ccc4c(c3)CCCN4C(=O)C3CCC3)CC2)c1,–,·,·
OC(CNCC(c1ccco1)N1CCCCC1)c1ccccc1 (stereo not given),–,-126.9,–
Fc1ccccc1-c1nc(-c2ccccc2)no1,–,-100,–
O=C(c1ccc(C(=O)N2CCCc3ccccc32)nc1)N1CCCc2ccccc21,–,-100,–
SMILES,LMNA splice mod,PNC assembly inh,IMPase cell inh
CCc1ccc(N(CC(=O)Nc2ccc(OC)cc2OC)S(C)(=O)=O)cc1,–,–,–
COc1ccc(C)cc1S(=O)(=O)N(CC(=O)NCc1ccc(Cl)cc1)Cc1ccccc1,?,–,–
COc1ccc(N2CCN(CC(O)COc3ccc4c(c3)CCC4)CC2)cc1 (stereo not given),–,–,–
Cc1nn2cc(-c3ccccc3)nc2[nH]c1=O,–,?,?
Cc1oc2c(c1C(=O)Nc1cccc(C(=O)O)c1)CCCC2,–,-107.7,–
COc1ccc(CCNC(=O)CN2CCN(c3cccc(Cl)c3)CC2)cc1OC,–,-91,–
Cc1ccc(OCCOCCn2cnc3ccccc3c2=O)cc1C,–,·,·
Cc1ccccc1Oc1cc(-n2ncc(Cl)c(Cl)c2=O)ncn1,?,-87,·
O=C(NC(=S)Nc1cccc(O)c1)c1ccco1,–,·,·
CC(=O)c1cccc(-n2nnnc2SCC(=O)Nc2cccc(NC(=O)c3ccco3)c2)c1,–,–,–
C=CCNC(=O)/C(C#N)=C/c1c(C)nn(-c2ccccc2)c1Cl,–,–,·
COc1cc(/C=C/C(=O)OCC(=O)NC(=O)NC(C)C)ccc1OCC#N,–,-85,·
COc1ccc(/C=N/Nc2ccc([N+](=O)[O-])cc2)cc1Cn1cc([N+](=O)[O-])cn1,–,–,–
Cc1cc(C)n(CC(=O)N2c3ccccc3Sc3ccc(C(F)(F)F)cc32)n1,–,-113,·
CCCCC#Cc1nc(NC)c2ncn([C@@H]3O[C@@H](CO)[C@H](O)[C@H]3O)c2n1,·,·,–
Cc1cc(C)cc(N(CC(=O)NCC2CCCO2)C(=O)CCC(=O)Nc2cc(C)on2)c1 (stereo not given),–,-82,–
Cc1ccc(NCc2n[nH]c(=S)n2Cc2ccccc2)cc1Cl,–,·,·
Cc1cc(C=O)c(C)n1-c1ccc(Oc2ccc([N+](=O)[O-])cn2)cc1,?,-118,·
CC(C)CCNC(=O)c1ccc(C2SCC(=O)N2Cc2ccco2)cc1 (stereo not given),–,-110,–
C=CCOc1nc2c(c(=O)n(C)c(=O)n2C)n1C,–,–,–
Cc1ccc2c(c1)CC(C)N2S(=O)(=O)c1nnc(NC(=O)C(C)C)s1 (stereo not given),–,·,·
